Test results taken from PubChem BioAssay.
Active and inactive are the calls of the source. The rule behind the calls is not given here.

These compounds were tested on Aerobactin synthetase IucA (Klebsiella pneumoniae, hypervirulent) (assay: biochemical IucA inhibition screen of LOPAC library by absorbance (AID 1346212;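 note: 100% = no compound wells and 0% = no enzyme wells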)). Settings: IucA enzyme assay, absorbance (OD) readout; active compounds read low;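 tested at 8 µM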.
In the case of `NC(N)=N/N=C/c1c(Cl)cccc1Cl`, the remaining activity is reported as 87.5% (inactive). In the case of `CN(C)CC[C@@H](c1ccc(Cl)cc1)c1ccccn1`, the remaining activity is reported as 117% (inactive). For `COc1cc(/C=C(\C#N)C(=O)c2ccc(O)c(O)c2)cc(I)c1O`, the remaining activity was 85.4% (inactive). With `Cn1c(=O)c2[nH]c(-c3ccc(S(=O)(=O)O)cc3)nc2n(C)c1=O` the remaining activity was 117% (inactive). With `COc1cc2c(CCNC(C)=O)c[nH]c2cc1Cl` the remaining activity was 115% (inactive). For `CCOC(=O)C1=C(C)NC(C)=C(C(=O)OC)C1c1cccc(Cl)c1Cl` (stereo not given), the remaining activity was 99.8% (inactive). In the case of `NS(=O)(=O)c1cccc2c1c([N+](=O)[O-])cc1nc(O)c(O)nc12`, the remaining activity is reported as 106% (inactive). With `COc1ccccc1N1CCN(CCCNc2cc(=O)n(C)c(=O)n2C)CC1` the remaining activity was 97% (inactive). For `C[N+](C)(C)CC=O`, the remaining activity was 101% (inactive). In the case of `O=C(c1cc(O)c(O)c([N+](=O)[O-])c1)c1ccccc1F`, the remaining activity is reported as 104% (inactive). For `N#C/C(=C\c1c[nH]c2ccccc12)C(=O)c1ccc(O)c(O)c1`, the remaining activity was 97.5% (inactive). In the case of `N#CC(=C(/N)Sc1ccccc1N)/C(C#N)=C(\N)Sc1ccccc1N`, the remaining activity is reported as 104% (inactive). In the case of `CN1C2CCC1CC(OC(=O)c1c[nH]c3ccccc13)C2` (stereo not given), the remaining activity is reported as 97.7% (inactive). With `Nc1ncnc2c1c(-c1ccc(Oc3ccccc3)cc1)cn2C1CCCC1` the remaining activity was 122% (inactive). With `O=[N+]([O-])c1ccc(-c2nc(-c3ccc(F)cc3)c(-c3ccncc3)[nH]2)cc1` the remaining activity was 95.7% (inactive). For `N[C@@H](Cc1cnc[nH]1)C(=O)O`, the remaining activity was 113% (inactive). In the case of `Cc1cccc(/C=C/c2ccccc2)n1`, the remaining activity is reported as 81% (inactive). In the case of `CCCCCCCC/C=C\CCCCCCCC(=O)NCCO`, the remaining activity is reported as 98.7% (inactive). For `Nc1nc2c(ncn2COC(CO)CO)c(=O)[nH]1`, the remaining activity was 111% (inactive). `O=c1oc(Cl)c(Cl)c2ccccc12` was tested, and the remaining activity was 92.9% (inactive). For `C#CC(N)CCC(=O)O` (stereo not given), the remaining activity was 122% (inactive). With `CCCCCC(O)CCCC(=O)O` (stereo not given) the remaining activity was 101% (inactive). In the case of `CCCc1c(OCCCOc2ccc(OCC(=O)O)cc2)ccc(C(C)=O)c1O`, the remaining activity is reported as 101% (inactive). With `CC(CCc1ccc(O)cc1)NCCc1ccc(O)c(O)c1` (stereo not given) the remaining activity was 98.4% (inactive). With `C[C@H]1C[C@H]2[C@@H]3CCC4=CC(=O)C=C[C@]4(C)[C@@]3(F)[C@@H](O)C[C@]2(C)[C@@]1(O)C(=O)CO` the remaining activity was 114% (inactive). `CNCCc1cnc(CCC(c2ccccc2)c2ccccc2)[nH]1` was tested, and the remaining activity was 110% (inactive). For `O=c1c(O)c(-c2cc(O)c(O)c(O)c2)oc2cc(O)cc(O)c12`, the remaining activity was 115% (inactive). `CN(C)c1nc(N)c(C(=O)N=C(N)N)nc1Cl` was tested, and the remaining activity was 119% (inactive). For `O=C1NC(=O)C(c2ccccc2[N+](=O)[O-])=C1Nc1ccc(O)c(Cl)c1`, the remaining activity was 95% (inactive). `Nc1nc(OCc2ccccc2)c2[nH]cnc2n1` was tested, and the remaining activity was 103% (inactive). With `CCCCCCCCCCCCCCCCCC(=O)NCC(COP(=O)([O-])OCC[N+](C)(C)C)OCC` (stereo not given) the remaining activity was 97.5% (inactive). In the case of `O=C(CCNNC(=O)c1ccncc1)NCc1ccccc1`, the remaining activity is reported as 115% (inactive). `CC(C)C[C@H](NC(=O)[C@@H](O)[C@H](N)Cc1ccccc1)C(=O)O` was tested, and the remaining activity was 108% (inactive). `CCCCCCCCCCCCCCC[C@H](O)[C@H](N)CO` was tested, and the remaining activity was 83.3% (inactive). `C[C@@H]1[C@@H]2Cc3ccc(O)cc3[C@@]1(C)CCN2CC1CC1` was tested, and the remaining activity was 103% (inactive). `CC1(C)CCC=[N+]1[O-]` was tested, and the remaining activity was 120% (inactive). With `N#CC(C#N)=C(N)/C(C#N)=C/c1ccc(O)cc1` the remaining activity was 117% (inactive). `N[C@H]1CONC1=O` was tested, and the remaining activity was 113% (inactive). In the case of `Fc1ccc(C(OCCCc2cnc[nH]2)c2ccc(F)cc2)cc1`, the remaining activity is reported as 111% (inactive). With `O=C(NCC1CCCCN1)c1cc(OCC(F)(F)F)ccc1OCC(F)(F)F` (stereo not given) the remaining activity was 91.1% (inactive).
